Potency and activity change, negative = cytotoxicity data for 40 molecules are collected here from PubChem BioAssay (Tox21).

The structures appear in SMILES notation. Records with an inconclusive call do not appear. Where a call stands in place of a potency, no number is given. Unmarked numbers belong to inactive results. The source made the active and inactive calls. The call rests on the fitted dose curve; in most records, active means well fitted cell-killing curve with a large enough effect in the repeat runs; inconclusive means weak or mixed curves, or effect the other way; inactive means no such curve, though single readings can be large or run the other way.
Potency means the concentration at half of the fitted maximal effect.

The nature of this assay: qHTS assay to identify small molecule antagonists of the progesterone receptor (PR) signaling pathway - cell viability counter screen (AID 1346798). Further: nearly all actives have a fitted effect of over 50% in size. The note with it: PR-UAS-bla HEK293T viability, CellTiter-Glo luminescence, 16 h; series mostly up to 92.4 µM. The text has this:
National Center for Advancing Translational Sciences [NCATS]
NIH Chemical Genomics Center [NCGC]
U.S. Environmental Protection Agency [EPA]
National Institutes of Environmental Health Sciences [NIEHS]
National Toxicology Program [NTP]
U.S. Food and Drug Administration [FDA]
Progesterone receptor (PR), a nuclear hormone receptor, plays an important role in development, metabolic homeostasis and reproduction. It is activated by the steroid hormone progesterone. Endocrine disrupting chemicals (EDCs) and their interactions with steroid hormone receptors like PR causes disruption of normal endocrine function. To identify the compounds that inhibit PR signaling, a PR-UAS-bla GripTite cell line i.e. PR-UAS-bla HEK293T (Invitrogen, Carlsbad, CA, USA) containing a beta-lactamase reporter gene under the control of an UAS response element was used to screen Tox21 10K compound library. The cytotoxicity of the Tox21 compound library against the PR-bla cell line was tested in parallel by measuring the cell viability using CellTiter-Glo assay in the same wells.
Tox21 Assay Protocol Summary:
PR-UAS-bla HEK293T cells were dispensed at 3,000 cells/4 uL of assay medium containing 2% charcoal stripped FBS per well into black wall/clear-bottom 1536-well plates using a Multidrop Combi (ThermoFisher Scientific, Waltham, MA) dispenser. After the assay plates were incubated at a 37C and 5% CO2 for 4 hr, 23 nL of compounds dissolved in DMSO, positive controls or DMSO only was transferred to the assay plate by a Pintool station (Kalypsys, San Diego, CA), followed by addition of 1 uL of R5020 in assay medium using a Flying Reagent Dispenser (FRD, Aurora Discovery, San Diego, CA). The plates were incubated at 37C and 5% CO2 for 16 hr. Then 1 uL of LiveBLAzer B/G FRET substrate was added using a Flying Reagent Dispenser, the plates were incubated at room temperature for 2 hours, and fluorescence intensity was measured by an Envision plate reader (PerkinElmer, Shelton, CT). For cell viability readout that measures cytotoxicity, 4 uL/well of CellTiter-Glo reagent was added into the assay plates using a FRD. After 30 min incubation at room temperature, the luminescence intensity in the plates was measured using a ViewLux (PerkinElmer) plate reader.
In general terms: qHTS replaces the single test concentration by a dilution series.
In the case of `CC(CN=Cc1ccccc1O)N=Cc1ccccc1O` (stereo not given), the Potency entry was “inactive”.
For the molecule `Cc1c(N=C=O)cccc1N=C=O`, the Potency entry is “inactive”.
On to `CCc1c(C)[nH]c2c1C(=O)C(CN1CCOCC1)CC2` (stereo not given), for which the Potency result was “inactive”.
In the case of `CCOc1ccccc1O`, the Potency result was “inactive”.
Consider `CC(C)(C)c1cc(C=O)cc(C(C)(C)C)c1O`, for which the Potency entry is “inactive”.
In the case of `CCCCCCCCCCCCCCCCCCCl`, the activity change, negative = cytotoxicity was -19.4% [at 8.39 µM].
For the molecule `CC(=O)Nc1cccc(N)c1`, the Potency result was “inactive”.
Take `CC(C)CCCCCOC(=O)CS`: the Potency entry is “inactive”.
For the molecule `Cc1ccccc1CCO`, the Potency result is “inactive”.
`O=C(OCCCCCOC(=O)c1ccccc1)c1ccccc1`: the Potency result was “inactive”.
`FC(F)(Cl)C(F)(Cl)Cl`: the Potency entry is “inactive”.
As for `OCCc1ccncc1`, the Potency entry was “inactive”.
As to `O=[N+]([O-])c1ccc(Cl)cc1Cl`, the Potency result was “inactive”.
With `O=C(O)c1ccncc1`, the Potency entry was “inactive”.
Still for that read-out and setting: the result for `CC(C)(C(=O)O)c1ccc(C(O)CCCN2CCC(C(O)(c3ccccc3)c3ccccc3)CC2)cc1` (stereo not given) reads “inactive”; that for `O=c1c2ccccc2oc2ccccc12`, “inactive”.
In the case of `CCC(C)CCCC(C)(C)O` (stereo not given), the Potency result was “inactive”.
`CS(C)=O`: the Potency entry is “inactive”.
On to `CC/C=C/CCO`, for which the Potency is 31.2 µM (active).
As for `C[C@@H](O)[C@H]1C(=O)N2C(C(=O)O)=C(S[C@@H]3CN[C@H](CNS(N)(=O)=O)C3)[C@H](C)[C@H]12`, the Potency entry is “inactive”.
Regarding `CCc1ccc(C(=O)C(C)CN2CCCCC2)cc1` (stereo not given), the Potency entry was “inactive”.
On to `CCCCCCCCCCCCCCCCC(=O)O`, for which the Potency entry is “inactive”.
With `CCc1ccc2c(c1)C(=O)c1ccccc1C2=O`, the Potency entry was “inactive”.
Turning to `C=CC(C)CCC=C(C)C` (stereo not given), the Potency result was “inactive”.
On to `CC(CC(C#N)(c1ccccc1)C(C)C)N(C)C` (stereo not given), for which the Potency result was “inactive”.
Consider `CC(C)(C)N`, for which the Potency result was “inactive”.
For `Clc1cc(Cl)c2c(c1)N=C1CCCCCN1C2`, the Potency entry is “inactive”.
As to `O=S(=O)(O)c1cc(Cl)c(Cl)cc1Cl`, the Potency is 30.6 µM (active).
On to `CCc1cnc(C(=O)O)c(C(=O)O)c1`, for which the Potency result was “inactive”.
Turning to `CCCc1nc(C)c2c(=O)[nH]c(-c3cc(S(=O)(=O)N4CCN(CC)CC4)ccc3OCC)nn12`, the Potency entry is “inactive”.
On the same count and under the same terms, as for `Cc1ccc(S(=O)(=O)NC(=O)NC2CCCC2)cc1`, the entry is “inactive”.
Turning to `O=C(O)c1ccccc1[N+](=O)[O-]`, the Potency entry was “inactive”.
Same read-out and setting: as for `CCCC1CCOC(C)S1` (stereo not given), the entry is “inactive”; as for `CCCCCCC/C=C/C=O`, “inactive”; as for `CCOC(OCC)OCC`, “inactive”.
For `SCCOCCOCCS`, the Potency entry is “inactive”.
On to `CC1(C)C(=O)NC(=O)N1CO`, for which the Potency entry was “inactive”.
On to `CCCC1CCCC(=O)O1` (stereo not given), for which the Potency result was “inactive”.
On to `CC(C(=O)O)c1ccc2c(c1)Cc1cccnc1O2` (stereo not given), for which the Potency result was “inactive”.
With `NCCOCCOCCN`, the Potency is 15.4 µM (active).
